Data as given in ChEMBL document CHEMBL1961873, “Compounds: GSK PKIS; Assays: Nanosyn kinase panel” (2012).

Tests used:
[1] = target: T1, Ephrin type-B receptor 2 (Homo sapiens) (UniProt P29323); conditions: at 1 µM
T1 sequence (whole entry): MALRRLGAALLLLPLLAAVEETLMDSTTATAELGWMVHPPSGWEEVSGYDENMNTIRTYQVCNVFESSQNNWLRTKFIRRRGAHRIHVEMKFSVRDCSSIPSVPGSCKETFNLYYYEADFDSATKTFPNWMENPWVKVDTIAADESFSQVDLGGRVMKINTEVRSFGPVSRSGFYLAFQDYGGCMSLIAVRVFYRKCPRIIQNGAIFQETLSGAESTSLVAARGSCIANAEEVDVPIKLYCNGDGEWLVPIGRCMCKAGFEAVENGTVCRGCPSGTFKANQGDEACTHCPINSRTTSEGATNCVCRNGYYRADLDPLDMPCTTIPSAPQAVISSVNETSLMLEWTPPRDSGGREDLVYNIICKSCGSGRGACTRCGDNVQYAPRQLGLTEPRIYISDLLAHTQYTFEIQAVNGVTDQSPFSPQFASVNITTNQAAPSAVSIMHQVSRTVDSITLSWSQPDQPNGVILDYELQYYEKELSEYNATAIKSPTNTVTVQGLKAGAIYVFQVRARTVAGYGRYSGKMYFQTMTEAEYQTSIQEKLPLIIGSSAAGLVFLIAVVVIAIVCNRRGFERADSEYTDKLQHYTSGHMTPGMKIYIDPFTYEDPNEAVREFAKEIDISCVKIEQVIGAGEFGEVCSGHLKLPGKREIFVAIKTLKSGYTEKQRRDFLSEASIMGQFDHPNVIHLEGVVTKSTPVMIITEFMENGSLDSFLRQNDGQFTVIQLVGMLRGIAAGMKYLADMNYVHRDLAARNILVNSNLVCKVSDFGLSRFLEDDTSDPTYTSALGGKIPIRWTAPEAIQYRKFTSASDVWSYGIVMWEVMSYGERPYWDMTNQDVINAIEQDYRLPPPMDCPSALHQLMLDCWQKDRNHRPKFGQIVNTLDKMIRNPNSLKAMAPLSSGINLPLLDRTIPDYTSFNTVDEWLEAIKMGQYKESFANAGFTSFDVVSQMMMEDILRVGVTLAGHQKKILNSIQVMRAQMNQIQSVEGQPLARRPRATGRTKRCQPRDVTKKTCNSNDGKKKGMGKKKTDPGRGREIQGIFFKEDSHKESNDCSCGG

[2] = target: T2, Ephrin type-B receptor 3 (Homo sapiens) (UniProt P54753); conditions: at 0.1 µM
T2 sequence (whole entry): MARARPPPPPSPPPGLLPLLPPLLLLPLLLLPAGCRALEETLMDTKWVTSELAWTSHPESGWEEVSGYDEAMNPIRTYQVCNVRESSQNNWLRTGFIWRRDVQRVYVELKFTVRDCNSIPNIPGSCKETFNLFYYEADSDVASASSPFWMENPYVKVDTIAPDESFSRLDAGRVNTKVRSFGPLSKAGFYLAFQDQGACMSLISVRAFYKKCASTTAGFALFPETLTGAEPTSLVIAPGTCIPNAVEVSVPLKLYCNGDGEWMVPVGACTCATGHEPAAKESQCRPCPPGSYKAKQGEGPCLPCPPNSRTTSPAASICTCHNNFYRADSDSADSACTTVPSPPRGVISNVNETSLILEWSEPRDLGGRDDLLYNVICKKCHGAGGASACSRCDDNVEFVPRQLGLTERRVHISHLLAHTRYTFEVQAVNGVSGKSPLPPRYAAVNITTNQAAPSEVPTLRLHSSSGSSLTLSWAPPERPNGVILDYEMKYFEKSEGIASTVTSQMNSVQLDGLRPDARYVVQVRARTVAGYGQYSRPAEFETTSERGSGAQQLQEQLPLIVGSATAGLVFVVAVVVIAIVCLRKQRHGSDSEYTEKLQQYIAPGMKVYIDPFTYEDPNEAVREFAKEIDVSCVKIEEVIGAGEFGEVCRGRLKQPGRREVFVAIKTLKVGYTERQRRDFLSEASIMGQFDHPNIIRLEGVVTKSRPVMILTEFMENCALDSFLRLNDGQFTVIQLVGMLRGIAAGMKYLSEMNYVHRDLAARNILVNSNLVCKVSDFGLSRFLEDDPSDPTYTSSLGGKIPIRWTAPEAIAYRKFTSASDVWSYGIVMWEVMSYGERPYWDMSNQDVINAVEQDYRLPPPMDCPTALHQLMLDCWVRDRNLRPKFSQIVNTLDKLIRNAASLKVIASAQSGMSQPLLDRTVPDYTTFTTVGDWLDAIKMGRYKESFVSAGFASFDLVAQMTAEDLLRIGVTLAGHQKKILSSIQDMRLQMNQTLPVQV

[3] = target: T2, Ephrin type-B receptor 3 (Homo sapiens); conditions: at 1 µM
[4] = target: T3, Ephrin type-B receptor 4 (Homo sapiens) (UniProt P54760); conditions: at 0.1 µM
T3 sequence (whole entry): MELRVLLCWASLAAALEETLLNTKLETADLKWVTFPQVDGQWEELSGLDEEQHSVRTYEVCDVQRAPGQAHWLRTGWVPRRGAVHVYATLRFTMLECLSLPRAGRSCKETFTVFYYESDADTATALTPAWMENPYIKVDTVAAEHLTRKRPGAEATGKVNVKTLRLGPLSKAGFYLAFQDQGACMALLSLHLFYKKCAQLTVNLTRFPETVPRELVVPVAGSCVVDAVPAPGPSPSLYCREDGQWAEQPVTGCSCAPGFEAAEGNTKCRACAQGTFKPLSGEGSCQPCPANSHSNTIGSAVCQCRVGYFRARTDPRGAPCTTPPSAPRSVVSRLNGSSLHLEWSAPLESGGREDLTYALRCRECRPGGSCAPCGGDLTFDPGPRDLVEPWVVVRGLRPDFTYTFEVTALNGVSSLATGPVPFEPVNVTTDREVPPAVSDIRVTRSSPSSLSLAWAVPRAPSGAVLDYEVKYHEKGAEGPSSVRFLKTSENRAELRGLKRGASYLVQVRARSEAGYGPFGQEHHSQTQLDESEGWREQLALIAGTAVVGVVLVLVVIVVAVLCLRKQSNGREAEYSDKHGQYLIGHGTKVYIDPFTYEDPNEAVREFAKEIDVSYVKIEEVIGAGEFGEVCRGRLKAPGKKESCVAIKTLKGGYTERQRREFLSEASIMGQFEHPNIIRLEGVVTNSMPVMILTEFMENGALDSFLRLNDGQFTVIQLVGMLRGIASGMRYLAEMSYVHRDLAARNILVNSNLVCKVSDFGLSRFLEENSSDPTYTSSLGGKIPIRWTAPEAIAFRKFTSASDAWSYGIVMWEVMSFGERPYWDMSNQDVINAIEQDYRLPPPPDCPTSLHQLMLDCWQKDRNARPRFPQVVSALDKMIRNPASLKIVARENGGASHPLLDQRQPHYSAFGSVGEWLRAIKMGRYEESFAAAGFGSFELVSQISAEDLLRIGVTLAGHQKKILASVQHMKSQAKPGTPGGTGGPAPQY

[5] = target: T3, Ephrin type-B receptor 4 (Homo sapiens); conditions: at 1 µM
[6] = target: Receptor tyrosine-protein kinase erbB-2 (Homo sapiens) (UniProt P04626); conditions: at 0.1 µM
[7] = target: Receptor tyrosine-protein kinase erbB-2 (Homo sapiens) (UniProt P04626); conditions: at 1 µM
[8] = target: Receptor tyrosine-protein kinase erbB-4 (Homo sapiens) (UniProt Q15303); conditions: at 0.1 µM
[9] = target: Receptor tyrosine-protein kinase erbB-4 (Homo sapiens) (UniProt Q15303); conditions: at 1 µM
[10] = target: Tyrosine-protein kinase Fer (Homo sapiens) (UniProt P16591); conditions: at 0.1 µM;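 note: reported figures are averaged percent inhibition of FER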
Tyrosine-protein kinase Fer (Homo sapiens), sequence (P16591 whole entry, looked up): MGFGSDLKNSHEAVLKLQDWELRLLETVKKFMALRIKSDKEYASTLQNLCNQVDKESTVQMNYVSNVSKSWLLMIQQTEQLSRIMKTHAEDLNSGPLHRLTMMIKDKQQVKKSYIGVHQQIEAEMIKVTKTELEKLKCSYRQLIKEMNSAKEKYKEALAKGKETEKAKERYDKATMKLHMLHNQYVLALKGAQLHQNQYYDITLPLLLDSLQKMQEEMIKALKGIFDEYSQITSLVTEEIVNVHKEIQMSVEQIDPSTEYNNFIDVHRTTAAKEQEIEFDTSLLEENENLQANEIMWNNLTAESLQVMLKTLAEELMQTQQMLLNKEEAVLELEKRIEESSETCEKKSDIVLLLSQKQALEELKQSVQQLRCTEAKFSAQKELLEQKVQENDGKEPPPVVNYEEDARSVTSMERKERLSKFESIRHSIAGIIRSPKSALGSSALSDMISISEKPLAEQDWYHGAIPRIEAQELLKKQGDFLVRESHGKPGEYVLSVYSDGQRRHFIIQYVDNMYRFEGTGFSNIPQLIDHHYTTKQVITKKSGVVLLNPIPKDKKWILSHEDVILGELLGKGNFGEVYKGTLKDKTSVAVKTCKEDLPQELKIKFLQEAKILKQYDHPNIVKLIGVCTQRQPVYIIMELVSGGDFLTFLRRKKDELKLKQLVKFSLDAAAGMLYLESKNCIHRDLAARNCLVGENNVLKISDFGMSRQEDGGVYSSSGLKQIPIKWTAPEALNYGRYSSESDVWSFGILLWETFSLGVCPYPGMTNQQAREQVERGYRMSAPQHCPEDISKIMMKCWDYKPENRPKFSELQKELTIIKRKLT

Receptor tyrosine-protein kinase erbB-2 (Homo sapiens), sequence (P04626 whole entry): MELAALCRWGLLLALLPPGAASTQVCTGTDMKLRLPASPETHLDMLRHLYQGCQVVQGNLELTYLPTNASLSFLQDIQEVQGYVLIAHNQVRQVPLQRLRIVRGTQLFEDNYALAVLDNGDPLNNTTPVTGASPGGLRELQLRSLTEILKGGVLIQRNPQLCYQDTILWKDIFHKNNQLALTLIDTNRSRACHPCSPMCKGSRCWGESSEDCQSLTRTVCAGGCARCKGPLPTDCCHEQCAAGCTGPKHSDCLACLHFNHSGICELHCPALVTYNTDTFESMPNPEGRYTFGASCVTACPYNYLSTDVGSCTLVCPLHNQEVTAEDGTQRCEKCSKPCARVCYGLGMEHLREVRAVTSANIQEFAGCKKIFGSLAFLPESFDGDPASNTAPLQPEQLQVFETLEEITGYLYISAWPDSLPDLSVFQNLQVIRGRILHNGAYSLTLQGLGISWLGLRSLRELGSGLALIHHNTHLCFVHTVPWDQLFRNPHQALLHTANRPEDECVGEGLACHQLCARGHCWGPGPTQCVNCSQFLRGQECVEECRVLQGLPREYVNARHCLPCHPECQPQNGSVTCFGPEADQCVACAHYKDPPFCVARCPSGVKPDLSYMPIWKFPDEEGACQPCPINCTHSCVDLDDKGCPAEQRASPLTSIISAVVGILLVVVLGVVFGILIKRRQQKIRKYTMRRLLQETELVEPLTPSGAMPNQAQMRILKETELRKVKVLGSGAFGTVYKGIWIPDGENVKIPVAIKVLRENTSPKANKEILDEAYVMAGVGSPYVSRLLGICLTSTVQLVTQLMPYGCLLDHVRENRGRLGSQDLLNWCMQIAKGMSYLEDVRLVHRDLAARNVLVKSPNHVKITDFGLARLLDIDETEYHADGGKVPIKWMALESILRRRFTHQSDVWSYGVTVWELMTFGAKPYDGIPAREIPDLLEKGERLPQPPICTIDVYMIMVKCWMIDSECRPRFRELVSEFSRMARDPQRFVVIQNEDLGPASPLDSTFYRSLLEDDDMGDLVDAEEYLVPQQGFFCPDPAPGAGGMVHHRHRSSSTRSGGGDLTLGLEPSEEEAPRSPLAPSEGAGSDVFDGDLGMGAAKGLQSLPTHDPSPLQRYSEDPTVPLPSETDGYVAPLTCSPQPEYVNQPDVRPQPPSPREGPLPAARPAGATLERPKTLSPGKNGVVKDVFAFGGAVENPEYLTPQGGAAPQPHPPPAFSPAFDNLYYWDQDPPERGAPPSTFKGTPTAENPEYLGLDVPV
Receptor tyrosine-protein kinase erbB-4 (Homo sapiens), sequence (Q15303 whole entry): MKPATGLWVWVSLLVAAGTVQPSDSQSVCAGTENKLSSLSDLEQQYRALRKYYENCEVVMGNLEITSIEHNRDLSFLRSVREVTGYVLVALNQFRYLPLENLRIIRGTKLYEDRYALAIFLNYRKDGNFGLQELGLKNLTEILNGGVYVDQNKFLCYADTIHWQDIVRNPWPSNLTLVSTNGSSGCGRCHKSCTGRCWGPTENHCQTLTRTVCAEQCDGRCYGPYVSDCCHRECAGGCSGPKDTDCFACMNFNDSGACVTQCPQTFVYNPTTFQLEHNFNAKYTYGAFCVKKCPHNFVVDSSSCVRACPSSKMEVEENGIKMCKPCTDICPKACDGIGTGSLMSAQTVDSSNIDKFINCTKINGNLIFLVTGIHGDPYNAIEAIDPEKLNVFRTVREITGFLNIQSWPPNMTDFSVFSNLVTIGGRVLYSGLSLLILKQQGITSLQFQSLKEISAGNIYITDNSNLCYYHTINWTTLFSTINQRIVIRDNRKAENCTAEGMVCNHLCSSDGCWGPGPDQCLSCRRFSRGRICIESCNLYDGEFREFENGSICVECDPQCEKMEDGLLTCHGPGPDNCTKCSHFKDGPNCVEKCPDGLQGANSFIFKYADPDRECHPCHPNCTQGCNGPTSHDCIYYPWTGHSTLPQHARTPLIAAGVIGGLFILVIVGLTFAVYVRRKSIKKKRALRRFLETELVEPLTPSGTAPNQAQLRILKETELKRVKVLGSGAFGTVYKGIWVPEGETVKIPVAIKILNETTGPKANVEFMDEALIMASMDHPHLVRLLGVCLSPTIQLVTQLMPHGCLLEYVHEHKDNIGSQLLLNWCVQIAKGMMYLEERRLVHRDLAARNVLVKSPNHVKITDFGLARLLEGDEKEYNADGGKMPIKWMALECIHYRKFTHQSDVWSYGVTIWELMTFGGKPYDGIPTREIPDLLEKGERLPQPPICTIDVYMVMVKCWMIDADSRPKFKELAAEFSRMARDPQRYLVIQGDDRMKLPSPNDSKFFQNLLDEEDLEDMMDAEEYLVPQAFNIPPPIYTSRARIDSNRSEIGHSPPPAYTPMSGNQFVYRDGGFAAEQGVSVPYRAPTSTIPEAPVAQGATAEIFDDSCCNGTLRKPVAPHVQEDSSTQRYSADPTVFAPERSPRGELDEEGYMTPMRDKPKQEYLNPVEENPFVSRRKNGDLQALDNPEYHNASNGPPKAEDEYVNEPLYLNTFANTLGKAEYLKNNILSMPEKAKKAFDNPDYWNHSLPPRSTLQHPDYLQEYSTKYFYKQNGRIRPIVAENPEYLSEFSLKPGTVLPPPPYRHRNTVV

## FC(F)(F)c1cccc(-c2nn3ncccc3c2-c2ccnc(Nc3ccc4c(c3)OCCO4)n2)c1
[1]
  inhibition: 18.1%
[2]
  inhibition: 5.94%
[3]
  inhibition: 3%
[4]
  inhibition: 2.8%
[5]
  inhibition: 21.3%
[6]
  inhibition: 1.37%
[7]
  inhibition: 11.4%
[8]
  inhibition: 48.3%
[9]
  inhibition: 81.5%
[10]
  inhibition: 0.32%

## O=S(=O)(CCNCc1ccc(-c2ccc3ncnc(Nc4ccc(OCc5cccc(F)c5)c(Cl)c4)c3c2)o1)c1ccccc1
[1]
  inhibition: 13%
[2]
  inhibition: 4.95%
[3]
  inhibition: 4.03%
[4]
  inhibition: 0.96%
[5]
  inhibition: 2.99%
[6]
  inhibition: 43.9%
[7]
  inhibition: 60.5%
[8]
  inhibition: 36.4%
[9]
  inhibition: 89%
[10]
  inhibition: 3.86%

## COc1cc2c(cc1Nc1nc(Nc3ccsc3C(N)=O)c3cc[nH]c3n1)N(C(=O)CN(C)C)CCC2(C)C
[1]
  inhibition: 9.01%
[3]
  inhibition: -7.19%
[4]
  inhibition: 2.71%
[5]
  inhibition: 2.72%
[6]
  inhibition: 2.91%
[7]
  inhibition: -0.07%
[8]
  inhibition: 14.2%
[9]
  inhibition: 36.4%
[10]
  inhibition: 95.5%

## CN1CCC(n2cnc(-c3ccc(F)cc3)c2-c2ccnc(Nc3ccccc3)n2)CC1
[1]
  inhibition: 44.1%
[2]
  inhibition: 4.66%
[3]
  inhibition: 2.3%
[4]
  inhibition: 3.77%
[5]
  inhibition: 12.6%
[6]
  inhibition: 5.05%
[7]
  inhibition: 15.9%
[8]
  inhibition: 10.6%
[9]
  inhibition: 27.2%
[10]
  inhibition: 1.86%

## CS(=O)(=O)CCNCc1coc(-c2ccc3ncnc(Nc4ccc(OCc5ccccc5)cc4)c3c2)c1
[1]
  inhibition: 7.45%
[2]
  inhibition: 3.83%
[3]
  inhibition: 4.34%
[4]
  inhibition: 2.88%
[5]
  inhibition: 4.04%
[6]
  inhibition: 6.1%
[7]
  inhibition: 59%
[8]
  inhibition: 55.3%
[9]
  inhibition: 94.1%
[10]
  inhibition: -0.6%

## Fc1ccc(-c2nn3ncccc3c2-c2ccnc(Nc3ccc4c(c3)OCCO4)n2)cc1
[1]
  inhibition: 73.6%
[3]
  inhibition: 16.2%
[4]
  inhibition: 20.1%
[5]
  inhibition: 64.8%
[6]
  inhibition: 11%
[7]
  inhibition: 41.4%
[8]
  inhibition: 84.3%
[9]
  inhibition: 94.6%
[10]
  inhibition: 1.71%

## CCNC(=O)O[C@H]1CN[C@H](C#Cc2cc3ncnc(Nc4ccc(OCc5cccc(F)c5)c(Cl)c4)c3s2)C1
[1]
  inhibition: 4.8%
[2]
  inhibition: 3.91%
[3]
  inhibition: 5.16%
[4]
  inhibition: 3.25%
[5]
  inhibition: 4.36%
[6]
  inhibition: 8.63%
[7]
  inhibition: 60.4%
[8]
  inhibition: 94.2%
[9]
  inhibition: 101%
[10]
  inhibition: 4.88%

## CCN(CC)S(=O)(=O)c1ccc(OC)c(Nc2ncc(-c3ccccc3)o2)c1
[1]
  inhibition: 15.1%
[2]
  inhibition: 3.77%
[3]
  inhibition: 0.54%
[4]
  inhibition: 0.17%
[5]
  inhibition: 7.93%
[6]
  inhibition: 0.91%
[7]
  inhibition: 2.81%
[8]
  inhibition: 7.08%
[9]
  inhibition: 6.51%
[10]
  inhibition: 0.84%

## Cc1ccc2c(-c3ccnc(Nc4ccccc4)n3)c(-c3ccc(F)cc3)nn2n1
[1]
  inhibition: 70.6%
[2]
  inhibition: 6.49%
[3]
  inhibition: 11.4%
[4]
  inhibition: 12.9%
[5]
  inhibition: 56.9%
[6]
  inhibition: 3.68%
[7]
  inhibition: 32.3%
[8]
  inhibition: 67.3%
[9]
  inhibition: 88.7%
[10]
  inhibition: 0.47%

## Clc1ccc(-c2nn3ncccc3c2-c2ccnc(Nc3ccccc3)n2)cc1
[1]
  inhibition: 55.4%
[2]
  inhibition: 4.87%
[3]
  inhibition: 5.92%
[4]
  inhibition: 6.02%
[5]
  inhibition: 37.2%
[6]
  inhibition: -4.83%
[7]
  inhibition: 6.14%
[8]
  inhibition: 27.9%
[9]
  inhibition: 69.5%
[10]
  inhibition: 1.86%

## CCN1CCC(CC(=O)Nc2n[nH]c3nnc(-c4cccc(F)c4F)cc23)CC1
[1]
  inhibition: 3.83%
[2]
  inhibition: 2.04%
[3]
  inhibition: 5.11%
[4]
  inhibition: -0.34%
[5]
  inhibition: 1.27%
[6]
  inhibition: 2.4%
[7]
  inhibition: 3.76%
[8]
  inhibition: 3.77%
[9]
  inhibition: 10.1%
[10]
  inhibition: -0.6%

## CCn1c(-c2nonc2N)nc2c(C#CC(C)(C)O)nc(OC[C@H](N)c3ccccc3)cc21
[1]
  inhibition: 0.23%
[2]
  inhibition: 0.72%
[3]
  inhibition: 1.06%
[4]
  inhibition: 1.68%
[5]
  inhibition: 1.24%
[6]
  inhibition: 0.79%
[7]
  inhibition: 3.43%
[8]
  inhibition: 6.48%
[9]
  inhibition: 28.9%
[10]
  inhibition: 2.98%

## Nc1ncc(-c2cccc(S(N)(=O)=O)c2)c2scc(-c3ccc(F)c(Cl)c3)c12
[1]
  inhibition: 88.7%
[2]
  inhibition: 9.18%
[3]
  inhibition: 22%
[4]
  inhibition: 49.3%
[5]
  inhibition: 87.1%
[6]
  inhibition: 4.06%
[7]
  inhibition: 6.32%
[8]
  inhibition: 13.2%
[9]
  inhibition: 29.6%
[10]
  inhibition: 5.25%

## CNC(=O)c1cc(-c2ccc(F)cc2)cc(-c2ccc(S(=O)(=O)N3CCCC3)cc2)c1N
[1]
  inhibition: 5.41%
[2]
  inhibition: 0.26%
[3]
  inhibition: 3.7%
[4]
  inhibition: 1.99%
[5]
  inhibition: 2.03%
[6]
  inhibition: 2.24%
[7]
  inhibition: 7.8%
[8]
  inhibition: 5.77%
[9]
  inhibition: 10.4%
[10]
  inhibition: 2.99%

## CNC(=O)c1cncc(/C=C/c2ccccc2Cl)c1
[1]
  inhibition: 8.47%
[2]
  inhibition: -1.27%
[3]
  inhibition: 1.05%
[4]
  inhibition: -0.2%
[5]
  inhibition: 4.63%
[6]
  inhibition: 0.54%
[7]
  inhibition: 5.61%
[8]
  inhibition: 3.2%
[9]
  inhibition: 8.96%
[10]
  inhibition: 2.91%

## COc1cc2ncn(-c3cc(OCc4ccccc4C(F)(F)F)c(C(=O)N(C)C)s3)c2cc1OC
[1]
  inhibition: 3.29%
[2]
  inhibition: 2.32%
[3]
  inhibition: 0.33%
[4]
  inhibition: -1.02%
[5]
  inhibition: 1.55%
[6]
  inhibition: 0.2%
[7]
  inhibition: -1.05%
[8]
  inhibition: 2.15%
[10]
  inhibition: -0.2%

## Fc1cccc(COc2ccc(Nc3ncnc4sc(-c5ccco5)cc34)cc2Cl)c1
[1]
  inhibition: 8.15%
[2]
  inhibition: 5.55%
[3]
  inhibition: 4.99%
[4]
  inhibition: 4%
[5]
  inhibition: 2.19%
[6]
  inhibition: -0.58%
[7]
  inhibition: 14.7%
[8]
  inhibition: 28.4%
[9]
  inhibition: 75.8%
[10]
  inhibition: 1.71%
